Screening data (PubChem BioAssay)
Shown are actives, neighbours in structure and some others; about 1.9% of the full set was active somewhere.
ClpP mod: qHTS Assay for Activators of ClpP | ATP-dependent Clp protease proteolytic subunit (Bacillus subtilis (strain 168)), P80244 | purified B. subtilis ClpP, FRET peptide cleavage, 20 min | Potency, µM (series often up to 57.5 µM), for the others: at the highest dose activity change, negative = active | hit rate 1.9% among 340,000; active = well fitted falling curve with a large enough effect; inconclusive = small, poorly fitted or top-dose-only effect; inactive = no such curve, though single readings can be large or run the other way; also: potency is read from the fitted curve at half-maximal effect; the source files actives as falling curves though it sought activators and does not explain the sign; nearly all actives have a fitted effect of over 65% in size
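FRET quenching reversal measured ClpP activation: 10 microg/mL B. subtilis ClpP at pH 8 with the FRET-FV decapeptide, read at 430 nm after 320 nm excitation. The 20-min minus 0-min signal was scaled between DMSO/no-enzyme wells and ADEP (5.8 microM final).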
USP2a inh: qHTS Assay for Inhibitors of Ubiquitin-specific Protease USP2a Using CHOP2 as the Reporter | Ubiquitin carboxyl-terminal hydrolase 2 (Homo sapiens), O75604 | USP2 core, Ub-CHOP2 coupled fluorogenic reporter, 485/531 | Potency, µM (titrated, usually from 38.3 µM), for the others: at the highest dose activity change, negative = inhibition, actives largely listed as inhibitors | hit rate 0.01% among 330,000 | AID 463254, 2010;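 also: potency is read from the fitted curve at half-maximal effect; plate controls were DMSO wells for no effect and full inhibition by NEM control for full effect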
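Deubiquitinase activity read as fluorescence (485/531 nm) after Ub-CHOP2 cleavage activates the enterokinase reporter on its substrate; USP2 core 10nM, Ub-CHOP2 and substrate 25nM each, 30min compound preincubation then 60min RT; data normalized to NEM, curves fitted.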
Pin1 inhibitor: qHTS Assay to Find Inhibitors of Pin1. AID 504891, 2011. Peptidyl-prolyl cis-trans isomerase NIMA-interacting 1 (Homo sapiens), Q13526. Pin1 FP peptide displacement, HiFluor488, 10 min. hit rate 0.009% among 390,000. Potency, µM (top dose mostly 115 µM), for inactives: top-dose activity, negative = inhibition, hits mostly inhibitors; active = well fitted inhibition curve with a large enough effect in the polarisation, with a control signal flat, not every such curve was filed as active; inconclusive = small, poorly fitted or top-dose-only effect, or effect the other way, or a change in a side signal; inactive = no such curve, though single readings can be large or run the other way; the % refers to the polarisation; also: potency is read from the fitted curve at half-maximal effect; % is scaled to controls: 0 for no effect and ±100 for the full control effect
Target sequence (Q13526 whole entry, looked up): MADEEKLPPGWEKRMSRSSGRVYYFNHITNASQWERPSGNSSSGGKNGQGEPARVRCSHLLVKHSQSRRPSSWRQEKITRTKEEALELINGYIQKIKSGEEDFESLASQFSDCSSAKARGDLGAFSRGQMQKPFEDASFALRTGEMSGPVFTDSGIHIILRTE
Integrin act MD: qHTS for Activators of Integrin-Mediated Alleviation for Muscular Dystrophy; alpha7betagal myoblasts, beta-gal FDG fluorescence, 48 h; Potency, µM (highest dose often 38.3 µM), for inactives: top-dose activation, usual class: activators; hit rate 0.064% among 350,000;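 also: potency is read from the fitted curve at half-maximal effect; 100% = response of the positive control SU9516; nearly all actives have a fitted effect of over 60% in size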
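Alpha7betagal+/- myoblasts (passage 13) were plated 16-24 hr, then exposed to compounds (1:260 dilution of DMSO stock) for 48 hours at 37C. After MPER lysis, β-galactosidase reporter activity was read as FDG fluorescence (ex 480/em 540) after 30 minutes.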
IL2 activator: qHTS of IL-2 Activators; IL-2 activation reporter assay, cell-based qHTS; stimulated with anti-CD3/CD4/CD28 beads; in transgenic mouse T cells; activation, % (series mostly up to about 46 µM); hit rate 0.065% among 360,000; AID 652025, 2013; in the data active = activation above about 50%; inconclusive = mostly about 30% to 49%; also: 0% is about no effect
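Readout: EGFP and DsRed signals by fluorescent plate cytometry. Unstimulated transgenic mouse T cells received compound 60 min before antibody-bead stimulation, then incubated 18 h at 37 degrees C.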
PKM2 act: qHTS Assay for Activators of Human Muscle isoform 2 Pyruvate Kinase | purified PKM2, Kinase-Glo ATP luminescence, activation; response scale: 0% is enzyme alone, no compound | hit rate 0.34% among 260,000 | Potency, µM (doses to about 57.5 µM), for the others: top-dose activation, most hits filed as activators | Pyruvate kinase PKM (Homo sapiens), P14618; also: potency is read from the fitted curve at half-maximal effect; % is scaled to controls: 0 for no effect and ±100 for the full control effect; nearly all actives have a fitted effect of over 55% in size
Target sequence (P14618 whole entry, looked up, canonical isoform): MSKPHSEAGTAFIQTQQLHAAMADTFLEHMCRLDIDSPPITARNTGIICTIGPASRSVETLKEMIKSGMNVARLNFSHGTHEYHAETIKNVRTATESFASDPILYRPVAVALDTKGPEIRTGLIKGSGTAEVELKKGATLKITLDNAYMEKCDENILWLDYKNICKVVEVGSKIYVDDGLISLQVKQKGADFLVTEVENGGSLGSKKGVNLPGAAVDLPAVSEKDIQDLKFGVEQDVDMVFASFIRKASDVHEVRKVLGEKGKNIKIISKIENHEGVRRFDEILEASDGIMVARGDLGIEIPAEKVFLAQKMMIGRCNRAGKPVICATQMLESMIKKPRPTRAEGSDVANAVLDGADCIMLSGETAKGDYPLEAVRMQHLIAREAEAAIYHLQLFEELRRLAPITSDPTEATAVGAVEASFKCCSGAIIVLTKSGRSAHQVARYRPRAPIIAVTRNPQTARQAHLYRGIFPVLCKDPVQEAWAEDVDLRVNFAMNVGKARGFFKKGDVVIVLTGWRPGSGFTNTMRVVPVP
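Purified hPK-M2 (>95%) run at intermediate activity with 0.1 mM ADP and 0.5 mM PEP in 50 mM imidazole pH 7.2, KCl, MgCl2; 1 h room temperature. ATP formed read by Kinase-Glo luminescence; normalized to uninhibited and no-enzyme controls.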
An asterisk follows results filed as active; ? = inconclusive; . = no result given; [ ] = dose if it differs, or a comment. Unless noted, calls follow the shape of the dose curve; as a rule, active = well fitted curve in the direction sought with a large enough effect; inconclusive = small, poorly fitted or top-dose-only effect, or another doubt; inactive = no such curve, though single readings can be large; an effect the other way counts as inactive or inconclusive.

SMILES	ClpP mod	USP2a inh	Pin1 inhibitor	Integrin act MD	IL2 activator	PKM2 act
C=CCn1c(=NC(=O)c2ccc(S(=O)(=O)N3CCc4ccccc4C3)cc2)sc2cc(S(N)(=O)=O)ccc21	-2%	3%	36%	-43%	-6	-1%
COc1ccc(-c2cc(C(F)(F)F)nc(N3CCCCC3)n2)cc1OC	35µM*	-1%	5%	-42%	0	0%
O=S1(=O)CCO[C@H]2CCCC[C@@H]2N1Cc1cccc(F)c1	1%	.	.	.	.	.
CN(C)C(=O)CSc1nnc2sc3ccccc3n12	4%	2%	-7%	5%	0	-12%
Cc1ccc(CN2COc3ccc4c(C)cc(=O)oc4c3C2)cc1	4%	.	-8%	.	.	.
CCCCN(C)Cc1cc(=O)oc2cc3c(cc12)CCCC3	14µM*	1%	2%	-12%	-1	0%
CCOC(=O)c1c(-c2ccccc2)csc1NC(=O)CSc1ccccc1	1%	-6%	4%	-9%	-3	-17%
CN(C(=O)n1cnc2ccccc21)c1ccccc1	1%	3%	-6%	18%	0	-4%
COc1ccc(NC(=O)N2CCN(C(=O)C(Cc3ccc(F)cc3)NC(C)=O)CC2)cc1 (stereo not given)	32µM*	8%	3%	17%	2	-1%
Cc1cc(=O)oc2cc(OCC(=O)NCc3cccnc3)ccc12	25µM*	3%	1%	5%	0	-1%
COc1cc2c(cc1OC)C1=NC(=O)CN1C(SCc1ccc(C)cc1)=N2	20µM*	-5%	32%	0%	2	-10%
Cc1ccc(NS(=O)(=O)c2ccc3c(c2)CCO3)cc1C	.	.	-1%	.	.	.
COc1cc(C2C3=C(CCCC3=O)Nc3ccc4ncccc4c32)ccc1O (stereo not given)	.	3%	-9%	-14%	-1	.
CC(NC(=O)Cn1cc(Br)c([N+](=O)[O-])n1)c1ccccc1 (stereo not given)	0%	0%	-8%	6%	1	1%
CC(Sc1ccc([N+](=O)[O-])cn1)C(=O)Nc1nccs1 (stereo not given)	1%	0%	0%	-25%	0	6.3µM*
COc1cccc(/C=C/C(=O)OCC(=O)Nc2cc(C(F)(F)F)ccc2Cl)c1	35µM*	2%	-1%	27%	1	0%
C=CCSC1=Nc2cc(OC)c(OC)cc2C2=NC(=O)CN12	4%	4%	9%	18%	-2	6%
c1csc(CSc2nnc3sc4ccccc4n23)c1	-1%	2%	6%	?	-5	16µM*
Cc1ccccc1-n1c(SCc2csc(Nc3ccccc3)n2)nnc1-c1cccnc1	-1%	1%	35%	14%	0	1%
O=C(CSc1nc2c([nH]c3ccccc32)c(=O)n1-c1ccc(F)cc1)NCC1CCCO1 (stereo not given)	22µM*	.	0%	.	.	.
C=C(Cl)COc1cc(C)cc2oc(=O)cc(CC)c12	32µM*	1%	0%	15%	-2	-11%
Clc1ccc(OCCn2c(-c3ccco3)nc3ccccc32)cc1	?	-2%	22%	-11%	-1	-2%
O=C(Nc1ccc(Cl)cc1)c1cc2nc(-c3ccco3)cc(C(F)(F)F)n2n1	14µM*	0%	?	9%	6	0%
COc1ccc(C2=Nn3c(nnc3-c3cccc(OC)c3OC)SC2)c(OC)c1	.	.	-7%	.	.	.
CCCCN1C=C(C(=O)OC)C(c2ccccc2C(F)(F)F)C(C(=O)OC)=C1	32µM*	3%	-1%	0%	1	5%
SMILES	ClpP mod	USP2a inh	Pin1 inhibitor	Integrin act MD	IL2 activator	PKM2 act
CN1CCN(c2ccc(CNc3nn4c(=O)c5ccccc5nc4s3)cc2)CC1	.	.	1%	.	.	.
N#CC[n+]1cccc(Br)c1	-1%	.	.	.	.	.
Cc1cc2nnc(SC(C)C)n2c2ccccc12	28µM*	5%	1%	21%	0	1%
CCCNC(=O)NS(=O)(=O)c1cnccc1Sc1ccc(Cl)c(Cl)c1	22µM*	1%	0%	-7%	0	-17%
Cc1nc(NCc2ccccc2)c2nc(-c3ccccc3)n(CCN3CCOCC3)c2n1	.	.	.	.	.	1%
Cc1c(C(=O)Nc2ccc3oc(-c4cccnc4)nc3c2)oc2ccccc12	8.9µM*	0%	22%	1%	-2	-7%
CCCCCCCCCCCCCC[N+](C)(C)Cc1ccccc1	2%	.	.	.	.	.
Cc1ccc2c(c1)-c1ccccc1S(=O)(=O)N2	28µM*	0%	-5%	-19%	0	-4%
COCc1cc(C)nc(NCCc2ccccc2)c1C#N	3.5µM*	.	-1%	4%	-2	5%
OCCNC1=NCCN1	32µM*	-6%	-9%	-7%	0	-1%
Cn1ccs/c1=N\S(=O)(=O)c1ccc(Br)cc1	-4%	3%	4%	22%	2	16µM*
CCOc1cc2[nH]c(=S)n(CCCC(=O)NCc3ccco3)c(=O)c2cc1OCC	-5%	0%	?	-34%	-2	3%
Cc1ccc(-c2ccc(/C=C3\C(=O)ON=C3c3ccccc3)o2)c([N+](=O)[O-])c1	1%	0%	.	18%	-2	28µM*
CC12CCC(c3nnc(SCc4ccc(Cl)cc4)nc31)C2(C)C (stereo not given)	20µM*	4%	0%	-9%	0	-9%
Cc1ccc(S(=O)(=O)N2CCN(C(=O)c3ccc(N4CCCC4)c([N+](=O)[O-])c3)CC2)cc1	-2%	0%	-9%	26%	0	-1%
CC1=C(NCCc2ccccc2)CCC1=O	-1%	1%	-5%	-12%	-1	?
Cn1c2cc(B(O)O)sc2c2cnn(Cc3c(F)cccc3Cl)c(=O)c21	.	-1%	.	.	.	.
Cc1cc(C)c2c(=O)n(CC(=O)N3CCC(Cc4ccccc4)CC3)sc2n1	.	1%	.	.	.	1.6µM*
CNc1nc(N2CCCN(C)CC2)nc2cc(OC)c(OC)cc12	4%	.	.	.	.	.
C[C@H]1Cc2c(-c3ccccc3)nc3c(c2CO1)CN(C(=O)NCc1ccco1)CC3	.	.	.	.	.	0%[11.5 µM]
